Test results reported in PubChem BioAssay (NCATS).
Inconclusive results are not listed. Active and inactive are the calls of the source. Unless noted, the call rests on the fitted dose curve; in most records, active means well fitted curve in the direction sought with a large enough effect; inconclusive means small, poorly fitted or top-dose-only effect, or another doubt; inactive means no such curve, though single readings can be large; an effect the other way counts as inactive or inconclusive.

Tests used:
[1] = AP1 Signaling Pathway (AID 357; active means well fitted curve in either direction with a large enough effect, not every such curve was filed as active;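 further: ME-180 reporter cells stimulated with EGF at its EC50 level; on the % scale 0 is the no-effect control and ±100 the full control effect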); settings: ME-180 AP-1-bla reporter, EGF-induced, beta-lactamase ratio, 5 h; at 7.69 µM (top of the series) unless noted
In short: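 Cells are seeded overnight, exposed to compound titrations and an EC50 level of EGF for 5 hours at 37 °C, then loaded with CCF4 dye for 2.5 hours. Beta-lactamase activity under the AP-1 element is read as a blue/green ratio.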

[2] = target: Cytochrome P450 1A2 (Homo sapiens) (UniProt P05177); experiment: p450-cyp1a2 (AID 410; calls by dose curve;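 further: -100% = full effect of reference inhibitor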)
Chain of Cytochrome P450 1A2 (Homo sapiens) (P05177 whole entry, looked up): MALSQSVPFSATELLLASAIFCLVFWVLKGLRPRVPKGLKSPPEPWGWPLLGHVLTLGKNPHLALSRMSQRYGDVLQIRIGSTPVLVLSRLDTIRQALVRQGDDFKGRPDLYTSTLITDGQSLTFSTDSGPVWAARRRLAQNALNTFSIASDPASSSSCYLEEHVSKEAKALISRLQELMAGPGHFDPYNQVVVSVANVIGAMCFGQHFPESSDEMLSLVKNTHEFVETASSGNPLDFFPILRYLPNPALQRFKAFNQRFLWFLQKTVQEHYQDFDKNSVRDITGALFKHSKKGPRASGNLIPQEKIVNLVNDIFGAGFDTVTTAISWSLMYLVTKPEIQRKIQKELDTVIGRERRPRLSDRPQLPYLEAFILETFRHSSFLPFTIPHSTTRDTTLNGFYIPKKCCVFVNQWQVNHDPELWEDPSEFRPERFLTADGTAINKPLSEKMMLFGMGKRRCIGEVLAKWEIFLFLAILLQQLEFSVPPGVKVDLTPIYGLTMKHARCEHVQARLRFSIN
In short: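 Read-out is luminescence from luciferin produced by CYP1A2 demethylation of Luciferin-ME (100uM, at Km). Detection reagent stopped the 60 min NADPH-dependent reaction; signals were normalized to 57 uM furafylline.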

[3] = NFAT Signaling Pathway (AID 444; active means well fitted curve in either direction with a large enough effect, not every such curve was filed as active;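 further: carbachol stimulus at about its EC50 of 1 µM final; on the % scale 0 is the no-effect control and ±100 the full control effect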); settings: Jurkat NFAT-bla M1, carbachol, beta-lactamase ratio, 5 h; at 7.69 µM (top of the series) unless noted
In short: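 Jurkat cells with NFAT-driven β-lactamase reporter and co-expressed M1 receptor, stimulated with carbachol (final 1 uM, ~EC50), compound titration, 5 h at 37 °C. CCF4 loaded 1 h at RT; 460/530 nm ratio gave %activity and AC50.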

[4] = Stat Signaling Pathway (AID 446; active means well fitted curve in either direction with a large enough effect, not every such curve was filed as active;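 further: ME-180 cervical cancer cells given 40 pM IL-6 alongside compound; SIE-controlled beta-lactamase reporter measured as 460/530 nm FRET emission ratio; on the % scale 0 is the no-effect control and ±100 the full control effect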); settings: ME-180 (cervical carcinoma) SIE beta-lactamase reporter, IL-6 stimulated, 5 h; at 7.69 µM (top of the series) unless noted
In short: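 Emission at 460 and 530 nm (excitation 405 nm) reports SIE-controlled beta-lactamase in ME-180 cells. Cells received compound with 40 pM IL-6 for 5 hrs at 37 C; data scaled between 300 pM IL-6 and 125 nM JAK-inhibitor controls.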

[5] = target: Glucocorticoid receptor (Homo sapiens) (UniProt P04150); experiment: GR-EFC Redistribution (AID 451; calls by dose curve; further: potency means the concentration at half of the fitted maximal effect); settings: CHO-K1 GR-EFC translocation, beta-gal luminescence, 2 h
Chain of Glucocorticoid receptor (Homo sapiens) (P04150 whole entry, looked up, the tested form may be a part): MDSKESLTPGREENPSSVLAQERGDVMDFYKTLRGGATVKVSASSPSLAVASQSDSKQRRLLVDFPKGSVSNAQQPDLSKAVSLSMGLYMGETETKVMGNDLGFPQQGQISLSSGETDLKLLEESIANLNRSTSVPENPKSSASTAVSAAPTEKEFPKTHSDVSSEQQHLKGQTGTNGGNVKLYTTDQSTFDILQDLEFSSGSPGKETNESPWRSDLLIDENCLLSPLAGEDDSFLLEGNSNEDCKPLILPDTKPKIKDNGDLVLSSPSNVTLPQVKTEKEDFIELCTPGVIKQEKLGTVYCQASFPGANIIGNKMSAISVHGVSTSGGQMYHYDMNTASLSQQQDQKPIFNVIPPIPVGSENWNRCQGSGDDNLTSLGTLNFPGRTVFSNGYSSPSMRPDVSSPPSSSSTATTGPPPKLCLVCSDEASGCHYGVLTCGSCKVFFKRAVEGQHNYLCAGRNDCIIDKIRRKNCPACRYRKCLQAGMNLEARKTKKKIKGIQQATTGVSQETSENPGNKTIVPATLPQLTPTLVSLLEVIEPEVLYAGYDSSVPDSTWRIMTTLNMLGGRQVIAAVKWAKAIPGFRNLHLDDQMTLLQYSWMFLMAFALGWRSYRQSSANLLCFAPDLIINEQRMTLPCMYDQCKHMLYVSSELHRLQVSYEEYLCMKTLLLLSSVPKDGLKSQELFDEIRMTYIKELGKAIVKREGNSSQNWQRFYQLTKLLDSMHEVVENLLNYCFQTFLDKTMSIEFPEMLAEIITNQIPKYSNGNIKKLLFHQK
In short: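 CHO-K1 cells expressing nuclear EA and GR-ED fragments of b-gal; compounds titrated up to 46 uM final, 2 h at 37 C. GR nuclear translocation read as complemented b-gal luminescence after 1 h RT detection.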

[6] = target: Mitogen-activated protein kinase 10 (Mus musculus) (UniProt Q61831); experiment: JNK3 AlphaScreen Assay (AID 530; active means well fitted curve in either direction with a large enough effect, not every such curve was filed as active;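 further: kinase came from lysate of stimulated human HepG2 cells; signal reports phosphorylation of biotinylated GST-cJun 1-79 at Ser73 with 10 µM ATP; on the % scale 0 is the no-effect control and ±100 the full control effect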)
In short: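 HepG2 lysate (IL-1b/TNFa pre-activated) + biotin-GST-cJun 1-79 + anti-pSer73 cJun; cpd titration, 15 min RT; ATP 10 uM start; Tris pH 7.6, MgCl2, DTT, vanadate; beads in EDTA buffer; AlphaScreen.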

[7] = target: 3',5'-cyclic-AMP phosphodiesterase 4B (Homo sapiens) (UniProt Q07343); experiment: qHTS Assay for Inhibitors of PDE-IV (AID 607; active means well fitted activation curve with a large enough effect in the main read-out, with a control signal flat, not every such curve was filed as active; further: % of control where 0% means no effect)
Chain of 3',5'-cyclic-AMP phosphodiesterase 4B (Homo sapiens) (Q07343 whole entry, looked up): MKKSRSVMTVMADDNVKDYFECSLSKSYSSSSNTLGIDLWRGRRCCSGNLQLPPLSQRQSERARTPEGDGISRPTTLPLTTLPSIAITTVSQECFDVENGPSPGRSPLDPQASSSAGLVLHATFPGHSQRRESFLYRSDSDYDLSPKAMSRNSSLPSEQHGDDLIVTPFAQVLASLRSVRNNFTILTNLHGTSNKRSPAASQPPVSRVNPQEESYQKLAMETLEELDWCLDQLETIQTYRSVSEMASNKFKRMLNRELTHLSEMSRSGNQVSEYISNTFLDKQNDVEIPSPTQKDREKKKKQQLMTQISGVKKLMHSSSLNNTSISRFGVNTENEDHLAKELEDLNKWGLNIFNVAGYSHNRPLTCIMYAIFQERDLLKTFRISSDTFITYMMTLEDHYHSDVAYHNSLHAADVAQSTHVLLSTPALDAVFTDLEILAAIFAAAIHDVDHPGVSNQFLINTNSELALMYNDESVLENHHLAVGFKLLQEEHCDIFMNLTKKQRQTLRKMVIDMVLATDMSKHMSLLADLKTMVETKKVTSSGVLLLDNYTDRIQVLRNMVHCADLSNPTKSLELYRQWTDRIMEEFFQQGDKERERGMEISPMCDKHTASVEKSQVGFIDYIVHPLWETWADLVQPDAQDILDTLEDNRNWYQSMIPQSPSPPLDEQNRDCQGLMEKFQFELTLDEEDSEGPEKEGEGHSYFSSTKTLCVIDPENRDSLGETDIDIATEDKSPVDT
In short: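 The readout is membrane depolarisation from a cAMP-sensing CNG channel, detected with a potential dye at ex 535/em 590. Cells were HEK293-derived (endogenous PDE-IV) at 1000 cells/well, titrated up to 22.9 uM final.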

[8] = qHTS Assay for Lipid Storage Modulators (AID 1519; calls by dose curve); settings: Drosophila S3 cells, BODIPY lipid droplet/cell ratio, laser cytometry, cells loaded with oleic acid
In short: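 Cells seeded at 5,000 per well were treated with compounds over a concentration series and loaded with oleic acid (400 uM, as added). Lipid droplet fluorescence (488 nm excitation, 500-530 nm channel) was read by laser-scanning cytometry and normalized to 20 uM Triacsin C.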

[9] = target: ATP-dependent 6-phosphofructokinase (Trypanosoma brucei brucei) (UniProt O15648); experiment: qHTS Assay to Find Inhibitors of T. brucei phosphofructokinase: hit validation (AID 492961)
Chain of ATP-dependent 6-phosphofructokinase (Trypanosoma brucei brucei) (O15648 whole entry, looked up): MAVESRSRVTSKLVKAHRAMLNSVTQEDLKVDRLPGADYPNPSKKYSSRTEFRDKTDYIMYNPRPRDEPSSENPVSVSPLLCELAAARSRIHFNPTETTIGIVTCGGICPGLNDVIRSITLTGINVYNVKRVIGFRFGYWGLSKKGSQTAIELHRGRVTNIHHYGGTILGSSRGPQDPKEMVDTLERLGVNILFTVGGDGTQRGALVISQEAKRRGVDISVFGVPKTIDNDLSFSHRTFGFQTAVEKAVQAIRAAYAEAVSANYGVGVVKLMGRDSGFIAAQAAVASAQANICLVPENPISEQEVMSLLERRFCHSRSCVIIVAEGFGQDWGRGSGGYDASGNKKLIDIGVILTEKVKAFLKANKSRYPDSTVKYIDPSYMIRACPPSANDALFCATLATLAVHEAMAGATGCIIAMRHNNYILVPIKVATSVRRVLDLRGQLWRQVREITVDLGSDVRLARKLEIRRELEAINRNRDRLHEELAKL
In short: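 Compounds titrated; %activity normalized to 0x and 1x enzyme controls, curve-fitted. Readout: ADP-Glo luminescence after 45 min room-temperature reaction of 1.25 nM PFK, 0.1 mM ATP, 0.5 mM F6P, pH 8.0.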

[10] = target: Ubiquitin carboxyl-terminal hydrolase 1 (Homo sapiens) (UniProt O94782); experiment: Inhibitors of USP1/UAF1: Pilot qHTS (AID 504865);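 further: rhodamine fluorescence freed from ubiquitin-rhodamine substrate followed over time; top concentration of the series differs between compounds; on the % scale 0 is the no-effect control and ±100 the full control effect; nearly all actives have a fitted effect of over 35% in size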
Chain of Ubiquitin carboxyl-terminal hydrolase 1 (Homo sapiens) (O94782 whole entry, looked up): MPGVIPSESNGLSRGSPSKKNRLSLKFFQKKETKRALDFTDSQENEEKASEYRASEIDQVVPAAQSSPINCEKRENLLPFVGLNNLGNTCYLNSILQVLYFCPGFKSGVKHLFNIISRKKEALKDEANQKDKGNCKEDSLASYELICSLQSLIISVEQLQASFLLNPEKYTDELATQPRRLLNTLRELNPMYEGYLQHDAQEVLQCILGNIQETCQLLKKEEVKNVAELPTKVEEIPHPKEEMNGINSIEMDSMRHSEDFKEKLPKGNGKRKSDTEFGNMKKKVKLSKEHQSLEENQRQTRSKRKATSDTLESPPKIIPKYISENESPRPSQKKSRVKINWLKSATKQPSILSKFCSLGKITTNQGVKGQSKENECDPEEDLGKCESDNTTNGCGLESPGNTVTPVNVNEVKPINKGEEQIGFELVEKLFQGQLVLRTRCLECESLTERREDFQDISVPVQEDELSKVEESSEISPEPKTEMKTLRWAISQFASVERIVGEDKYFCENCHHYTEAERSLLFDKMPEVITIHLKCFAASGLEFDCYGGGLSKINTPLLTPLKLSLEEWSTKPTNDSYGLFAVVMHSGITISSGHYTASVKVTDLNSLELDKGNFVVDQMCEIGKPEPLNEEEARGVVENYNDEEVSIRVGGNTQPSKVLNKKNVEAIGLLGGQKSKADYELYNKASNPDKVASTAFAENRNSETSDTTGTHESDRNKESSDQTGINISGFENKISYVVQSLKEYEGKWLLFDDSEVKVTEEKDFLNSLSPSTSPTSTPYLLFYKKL
In short: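 In 50mM HEPES pH 7.8 containing 0.5mM EDTA, 1mM TCEP, 0.1 mg/ml BSA and 0.01% Tween-20, 1nM USP1/UAF1 is exposed to compound for 15 min, then Ub-Rho (150nM final) is added and fluorescence is read over time.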

[11] = target: Luciferin 4-monooxygenase (Photinus pyralis) (UniProt P08659); experiment: Biochemical firefly luciferase enzyme assay for NPC (AID 624030);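 further: purified P. pyralis luciferase at 10 nM with luciferin and ATP substrate; 0% = DMSO and -100% = full luciferase inhibition by PTC124 control; nearly all actives have a fitted effect of over 70% in size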
Chain of Luciferin 4-monooxygenase (Photinus pyralis) (P08659 whole entry, looked up): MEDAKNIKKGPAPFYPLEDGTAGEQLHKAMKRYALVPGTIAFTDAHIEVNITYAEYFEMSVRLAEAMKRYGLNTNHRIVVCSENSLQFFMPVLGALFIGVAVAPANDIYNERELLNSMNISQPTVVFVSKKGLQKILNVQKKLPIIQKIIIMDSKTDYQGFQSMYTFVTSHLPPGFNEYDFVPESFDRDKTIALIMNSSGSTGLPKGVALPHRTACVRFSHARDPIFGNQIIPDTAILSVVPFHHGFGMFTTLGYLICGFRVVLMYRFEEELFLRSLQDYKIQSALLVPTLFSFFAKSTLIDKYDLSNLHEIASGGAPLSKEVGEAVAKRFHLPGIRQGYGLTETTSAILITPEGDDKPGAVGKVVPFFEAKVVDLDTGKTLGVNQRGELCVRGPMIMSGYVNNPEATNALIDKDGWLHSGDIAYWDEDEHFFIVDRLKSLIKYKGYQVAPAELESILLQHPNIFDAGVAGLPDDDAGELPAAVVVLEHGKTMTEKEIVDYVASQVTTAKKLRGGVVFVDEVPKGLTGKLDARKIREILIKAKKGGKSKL
In short: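 Purified P. pyralis luciferase at 10 nM in 50 mM Tris Acetate (final), luminescence read within 5 minutes of enzyme addition to compounds. Activity normalised to PTC124 versus DMSO; concentration-response curves classed by r2, magnitude and activity.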

[12] = S16 Schwann cell viability assay (CellTiter-Glo assay) (AID 624031);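 further: native untransfected S16 rat Schwann cells; cellular ATP luminescence as a viability measure; plate controls were DMSO-treated cells for no effect and cell-free wells for full effect; nearly all actives have a fitted effect of over 70% in size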
In short: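 Following overnight culture in 10% FBS DMEM, parental S16 rat Schwann cells are dosed for 24 h at 37 °C. Viability is read as CellTiter-Glo luminescence and expressed as % activity relative to DMSO (0%) and no-cell wells.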

[13] = S16 Schwann cell PMP22 intronic element firefly luciferase assay (AID 624032);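 further: plate controls were DMSO for no effect and PTC124 positive control mean for full effect; nearly all actives have a fitted effect of over 30% in size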
In short: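 Rat S16 Schwann cells stably carrying firefly luciferase driven by a PMP22 intronic element, in 10% FBS, treated 24 h at 37 C. ONE-Glo luminescence normalized to PTC124 control and DMSO (0%); curves classed by r2, magnitude and activity.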

[14] = S16 Schwann cell PMP22 intronic element beta-lactamase assay (AID 624044; calls by dose curve;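 further: 0% = DMSO and -100% = potassium clavulanate positive control; nearly all actives have a fitted effect of over 15% in size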)
In short: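 Beta-lactamase reporter under a PMP22 intronic regulatory element in stable S16 rat Schwann cells; 24 h compound exposure. 460 nm blue signal normalized between DMSO (0%) and potassium clavulanate, with 535 nm FRET tracking viability; curves classed by r2 and response.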

[15] = qHTS profiling for inhibitors of Plasmodium falciparum proliferation (AID 504749);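 further: 0% = DMSO vehicle and full inhibition = artemisinin control; nearly all actives have a fitted effect of over 60% in size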; settings: P. falciparum in erythrocytes, SYBR Green DNA, 72 h, at 12.8 µM (top of the series)
In short: (§1)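 SYBR Green fluorescence (ex 485 nm, em 535 nm) reports parasite DNA after 72 h compound exposure of infected red cells at 0.3% parasitemia, 2.5% hematocrit; signal normalized to 0.29 uM artemisinin and vehicle wells.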

3D7 = experiment: as above; settings: P. falciparum in erythrocytes, SYBR Green DNA, 72 h; series mostly up to 12.8 µM
In short: as §1

7G8 = experiment: as above; settings: P. falciparum in erythrocytes, SYBR Green DNA, 72 h; series mostly up to 12.8 µM
In short: as §1

AA1029 = experiment: as above; settings: P. falciparum in erythrocytes, SYBR Green DNA, 72 h; series mostly up to 12.8 µM
In short: as §1

AS120 = experiment: as above; settings: P. falciparum in erythrocytes, SYBR Green DNA, 72 h; series mostly up to 28.7 µM
In short: as §1

ATS189 = experiment: as above; settings: P. falciparum in erythrocytes, SYBR Green DNA, 72 h; series mostly up to 12.8 µM
In short: as §1

ATS95 = experiment: as above; settings: P. falciparum in erythrocytes, SYBR Green DNA, 72 h; series mostly up to 12.8 µM
In short: as §1

C2A = experiment: as above; settings: P. falciparum in erythrocytes, SYBR Green DNA, 72 h; series mostly up to 12.8 µM
In short: as §1

CP185 = experiment: as above; settings: P. falciparum in erythrocytes, SYBR Green DNA, 72 h; series mostly up to 12.8 µM
In short: as §1

CP192 = experiment: as above; settings: P. falciparum in erythrocytes, SYBR Green DNA, 72 h; series mostly up to 28.7 µM
In short: as §1

CP194 = experiment: as above; settings: P. falciparum in erythrocytes, SYBR Green DNA, 72 h; series mostly up to 12.8 µM
In short: as §1

CP201 = experiment: as above; settings: P. falciparum in erythrocytes, SYBR Green DNA, 72 h; series mostly up to 12.8 µM
In short: as §1

CP203 = experiment: as above; settings: P. falciparum in erythrocytes, SYBR Green DNA, 72 h; series mostly up to 12.8 µM
In short: as §1

CP211 = experiment: as above; settings: P. falciparum in erythrocytes, SYBR Green DNA, 72 h; series mostly up to 12.8 µM
In short: as §1

CP215 = experiment: as above; settings: P. falciparum in erythrocytes, SYBR Green DNA, 72 h; series mostly up to 28.7 µM
In short: as §1

CP217 = experiment: as above; settings: P. falciparum in erythrocytes, SYBR Green DNA, 72 h; series mostly up to 12.8 µM
In short: as §1

CP237 = experiment: as above; settings: P. falciparum in erythrocytes, SYBR Green DNA, 72 h; series mostly up to 12.8 µM
In short: as §1

CP238 = experiment: as above; settings: P. falciparum in erythrocytes, SYBR Green DNA, 72 h; series mostly up to 12.8 µM
In short: as §1

CP247 = experiment: as above; settings: P. falciparum in erythrocytes, SYBR Green DNA, 72 h; series mostly up to 12.8 µM
In short: as §1

CP250 = experiment: as above; settings: P. falciparum in erythrocytes, SYBR Green DNA, 72 h; series mostly up to 12.8 µM
In short: as §1

CP252 = experiment: as above; settings: P. falciparum in erythrocytes, SYBR Green DNA, 72 h; series mostly up to 12.8 µM
In short: as §1

Cn1c(=O)c2c(ncn2C[C@@H](O)CO)n(C)c1=O
-0.706%: max response ([8]; measured here: lipid channel max response)
inactive: activity change, negative = inhibition [1] 9.72% [at 17.2 µM] | Potency [2] | activity change, negative = inhibition [3] -4.3% [at 17.2 µM] | activity, negative = inhibition [4] 11.3% [at 17.2 µM] | Potency [5] > 20.6 µM | Potency [6] | Potency [7] | activity change, negative = inhibition ([8]; at 25.7 µM (top of the series)) 0.654% | outcome [9] | Potency [10] | outcome [11] | Potency [12] | Potency [13] | outcome [14] | activity, negative = inhibition ([15]; parasite line A) 0.439% | activity, negative = inhibition ([15]; parasite line B) -2.95% | Potency (3D7) | Potency (7G8) | Potency (AA1029) | Potency (AS120) | Potency (ATS189) | Potency (ATS95) | Potency (C2A) | Potency (CP185) | Potency (CP192) | Potency (CP194) | Potency (CP201) | Potency (CP203) | Potency (CP211) | Potency (CP215) | Potency (CP217) | Potency (CP237) | Potency (CP238) | Potency (CP247) | Potency (CP250) | Potency (CP252)
-0.539%: max response ([8]; measured here: cell count channel max response)
